# Source: PubChem BioAssay AID1347146 (National Center for Advancing Translational Sciences (NCATS), 2019)
# Records with an inconclusive call do not appear. Active and inactive are the calls of the source. The call rests on the fitted dose curve; in most records, active means well fitted inhibition curve with a large enough effect; inconclusive means small, poorly fitted or top-dose-only effect; inactive means no such curve, though single readings can be large or run the other way.
# Target: Nicotinamide N-methyltransferase (Homo sapiens) (UniProt P40261)
# Sequence (P40261 whole entry, looked up): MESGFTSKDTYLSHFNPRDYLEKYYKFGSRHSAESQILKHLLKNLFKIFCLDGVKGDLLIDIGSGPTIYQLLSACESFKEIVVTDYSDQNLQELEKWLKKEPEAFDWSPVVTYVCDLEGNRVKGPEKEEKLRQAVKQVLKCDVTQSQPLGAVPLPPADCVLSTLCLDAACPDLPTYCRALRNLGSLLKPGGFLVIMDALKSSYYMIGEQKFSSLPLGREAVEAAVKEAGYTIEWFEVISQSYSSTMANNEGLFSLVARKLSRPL
# Assay: qHTS Assay for Inhibitors of N-terminal methyltransferase 1 (NTMT1): NNMT MTaseGlo counterscreen assay
# Details: NNMT enzyme, MTase-Glo luminescence counterscreen; series mostly up to 57.1 µM; activity change, negative = inhibition: at the top concentration
# Description: Assay Submitter (PI): Rong Huang Ph.D, Purdue University, West Lafayette, IN 47907
# The N-terminal methytransferase 1 is the first methyltransferase that methylates protein alpha-N-amines and plays an important role in regulating cell mitosis, chromatin interactions and DNA repair. It is observed to be over-expressed in various cancer patient tissues like malignant melanoma and colorectal cancer tissues. Knockdown of NTMT1 in cancer cells causes cell mitotic defects and enhances sensitivity to DNA damaging chemotherapeutics. […] These critical cellular processes in which NTMT1 is implicated, coupled with emerging links to cellular dysfunction, strengthen the inference that NTMT1 is a compelling novel anticancer target. Progress have been made in understanding the molecular properties of NTMT1 and the biological consequences of protein alpha-N-terminal methylation, but there are no specific small molecule probes available for NTMT1 to fully characterize its MTase activity. To address this unmet need, a panel of assay is created and established to enable quantitative high-throughput screening (qHTS) for novel, potent, and selective small molecule NTMT1 inhibitors. Two orthogonal qHTS that use different reagents (ThioGlo vs. MTaseGlo) are developed for primary robotic screening against the NCATS chemical library of more than 400,000 small molecules. Identified inhibitors are reacquired, validated, and further characterized.
# MTaseGlo Assay is a luminescence screen that measure the activity of methyltransferases based on the reaction product S-adenosyl homocysteine (SAH). The substrate SAM is converted to SAH upon enzyme activation. MTase-Glo reagent and detection solution convert SAH to ATP and measure the light from the luciferase reaction. Nicotinamide N-methyltransferase (NNMT) is a cystolic enzyme that catalyzes the transfer of a methyl group from the co-factor SAM onto the substrate, nicotinamide (NA) to form 1-methyl-nicotinamide (MNA) and SAH. NNMT MTaseGlo assay is used as a counterscreen to evaluate selectivity of identified inhibitors.
# Early Translation Branch (ETB)
# National Center for Advancing Translational Sciences (NCATS)
# National Institute of Health (NIH)
# NNMT enzyme, SAM, NA, and control is provided by the Huang laboratory.
# In brief, 3 µL of enzyme mixture (final concentrations of 125 nM and 100 µM for NNMT and SAM, respectively) into all wells of a 1,536-well solid-bottom white plate (Greiner Bio One, Monroe, NC). 23 nL of DMSO or compound (final concentration range 234 nM to 143 microM) was transferred via Wako Pin-tool (Wako Automation, Richmond, VA) and incubated (RT) for ~15 minutes. Next, 1 µL of substrate (final concentration 1 µM NA) or buffer was dispensed, and the reaction proceeded for 30 minutes (RT, protected from light) followed by a 1 microL addition of [5X] MTase-Glo Reagent(R). Samples were incubated (RT, protected from light) for 30 minutes to allow for SAH to be converted to ADP, followed by a 5 microL addition of [1X] MTase-Glo Detection Solution(R) to allow for ADP to be converted to ATP, which was then detected with a luciferase reaction. Samples were centrifuged for 15 seconds at 1,000 RPM's, followed by a RT incubation for 30 minutes. Plates were then read using Luminescence optics on a ViewLux detector. Data were normalized to no-enzyme (0% activity) and no-inhibitor (DMSO; 100%) controls, and the resulting percent inhibition data were fitted to a 4-parameter Hill equation using Graphpad Prism.
# Potency means the concentration at half of the fitted maximal effect.
Compound,"activity change, negative = inhibition",Potency
NC1CCc2cc(O)c(O)cc2C1 (stereo not given),-20.9% (inactive),
c1ccc(CCCN2CCN(CCOC(c3ccccc3)c3ccccc3)CC2)cc1,-3.39% (inactive),
Clc1ccc(N2CC3CCC(C2)N3)nn1,-7.24% (inactive),
COC[C@H]1OC(=O)c2coc3c2[C@@]1(C)C1=C(C3=O)C2CCC(=O)[C@@]2(C)C[C@H]1OC(C)=O (stereo not given in full),-16.1% (inactive),
COc1ccc2c(c[n+](C)c3c4cc5c(cc4ccc23)OCO5)c1OC,,12.6 µM (active)
O=C1CC[C@@]2(O)C3Cc4ccc(O)c5c4C2(CCN3CC2CC2)[C@H]1O5 (stereo not given in full),-9.3% (inactive),
C[N+]1(C)CCN(c2ccccc2)CC1,-5.71% (inactive),
CCCN(CCC)[C@H]1CCc2c(F)ccc(O)c2C1,-22.3% (inactive),
CC(=O)c1c(O)c(C)c(O)c(Cc2c(O)c3c(c(C(=O)/C=C/c4ccccc4)c2O)OC(C)(C)C=C3)c1O,-23.9% (inactive),
CCn1cnc2c(Nc3cccc(Cl)c3)nc(N[C@@H]3CCCC[C@@H]3N)nc21,-16.3% (inactive),
NC(=O)CI,-13.1% (inactive),
O=[N+]([O-])c1ccc2nc(N3CCNCC3)ccc2c1,-19% (inactive),
CC(N)Cc1c[nH]c2ccc(O)cc12 (stereo not given),-22.4% (inactive),
Ic1ccccc1CNC1C2CCN(CC2)C1C(c1ccccc1)c1ccccc1 (stereo not given),-24.1% (inactive),
CN[C@@H]1C[C@@H](c2ccc(Cl)c(Cl)c2)c2ccccc21,-19.2% (inactive),
CNCCc1c[nH]c2ccc(O)cc12,-12% (inactive),
C[N+](C)(C)CC#CCN1CCCC1=O,-8.54% (inactive),
NCC(O)c1cc(O)c(O)cc1F (stereo not given),-18.4% (inactive),
C[N+]1(C)C2CCC1CC(OC(=O)c1c[nH]c3ccccc13)C2 (stereo not given),-8.16% (inactive),
O=[N+]([O-])c1cc(O)c(O)c([N+](=O)[O-])c1,-3.9% (inactive),
N#CC(C#N)=Cc1ccc(O)c(O)c1,-10.2% (inactive),
NC(N)=Nc1ccc2[nH]c3c(c2c1)C[C@@]1(O)[C@H]2Cc4ccc(O)c5c4[C@@]1(CCN2CC1CC1)[C@H]3O5,-14.4% (inactive),
CC(N)[C@H](O)c1ccc(O)c(O)c1 (stereo not given in full),-18.7% (inactive),
CC(C)=CCOc1c2occc2cc2ccc(=O)oc12,-18.6% (inactive),
CC(C)(C)c1cc(C=C(C#N)C#N)cc(C(C)(C)C)c1O,-12.1% (inactive),
